DT40 TDP1 no CPT: qHTS for Inhibitors of human tyrosyl-DNA phosphodiesterase 1 (TDP1): qHTS in cells in absence of CPT; AID 686978, 2013; 15% of 420,000 active; Potency, µM (titrated, usually from 46.2 µM), for the others: top-dose activity change, negative = growth inhibition, usual class: inhibitors; DT40 Tdp1-/- hTDP1 cells, no CPT, ATP luminescence, 48 h; further: nearly all actives have a fitted effect of over 55% in size
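A cellular qHTS used chicken DT40 cells lacking endogenous Tdp1 but carrying stably transfected human TDP1. Compounds were applied without camptothecin, and cell growth kinetics were judged by ATP-dependent luminescence after ≥48 hr.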
RORgamma inh: inhibitors of mouse ROR gamma transcriptional activity | Potency, µM (series often up to 53.6 µM), for inactives: at the top dose activity change, negative = inhibition, actives largely listed as inhibitors | 5.4% of 310,000 active | P51450 | Drosophila S2 Gal4-RORgamma UAS-luciferase reporter, 20 h; further: nearly all actives have a fitted effect of over 60% in size
Target sequence (P51450 whole entry, looked up, the tested form may be a part): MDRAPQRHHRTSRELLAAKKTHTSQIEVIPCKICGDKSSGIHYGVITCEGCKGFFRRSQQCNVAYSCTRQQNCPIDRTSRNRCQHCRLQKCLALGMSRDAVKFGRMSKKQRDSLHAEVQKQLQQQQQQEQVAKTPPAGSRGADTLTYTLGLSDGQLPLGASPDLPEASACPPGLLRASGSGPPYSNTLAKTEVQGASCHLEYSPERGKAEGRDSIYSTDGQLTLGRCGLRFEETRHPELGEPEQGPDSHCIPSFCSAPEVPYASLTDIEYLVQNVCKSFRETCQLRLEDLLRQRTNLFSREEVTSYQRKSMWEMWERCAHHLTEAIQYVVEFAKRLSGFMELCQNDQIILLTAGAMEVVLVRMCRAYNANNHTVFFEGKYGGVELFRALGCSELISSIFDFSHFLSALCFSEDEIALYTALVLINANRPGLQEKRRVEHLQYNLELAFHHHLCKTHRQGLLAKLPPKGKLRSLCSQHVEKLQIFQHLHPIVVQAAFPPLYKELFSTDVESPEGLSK
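Stable Schneider cell line, Gal4 DNA-binding domain fused to ROR gamma, UAS-luciferase. Cmpd 1 hr RT → CuSO4 700 uM final → 20 hr RT → luciferase reagent 10 min → luminescence.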
ELG1 DNA repair: ELG1-dependent DNA repair inhibition; HEK293T ELG1-luciferase reporter, luminescence, 16 h; DNA damage induced by 5-fluorouridine; 2.3% of 330,000 active; Potency, µM (top dose mostly 46.1 µM), for the others: at the highest dose activity change, negative = inhibition, hits mostly inhibitors; further: nearly all actives have a fitted effect of over 55% in size
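Quantitative HTS, concentration-response format. 2,000 cells/well co-treated with 5-fluorouridine and compound, 16 hr in 5% CO2 at 37 °C; ONE-Glo luminescence read after 30 min.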
VP16 counter: counter-screen for ROR gamma inhibitors: Gal4-VP16 reporter | Potency, µM (top dose mostly 53.6 µM), without a hit: at the highest dose activity, negative = inhibition, usual class: inhibitors | 3.5% of 310,000 active | Drosophila S2 Gal4-VP16 UAS-luciferase, luminescence, 20 h | AID 2546;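 further: Gal4-VP16 expression switched on by copper sulfate through the metallothionein promoter; nearly all actives have a fitted effect of over 50% in size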
DT40 TDP1 CPT: DT40-hTDP1 cell growth loss with CPT; Potency, µM (doses to about 46.2 µM), for inactives: at the highest dose activity change, negative = growth inhibition, actives largely listed as inhibitors; 12% of 420,000 active; chicken DT40 Tdp1-/-;hTDP1 cells + 20 nM CPT, ATP luminescence, 48 h; further: nearly all actives have a fitted effect of over 55% in size
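Cell growth measured by CellTiter-Glo luminescence after a minimum 48 h, 37 C compound exposure with 20 nM CPT in Tdp1-knockout DT40 cells stably expressing hTDP1, seeded 400/well; qHTS titration format.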
ALOX12 inh: inhibitors of human 12S-lipoxygenase ALOX12 | purified 12hLO, xylenol orange hydroperoxide absorbance | Potency, µM (highest dose often 108 µM), for the others: at the top dose activity change, negative = inhibition, hits mostly inhibitors | 1.1% of 580,000 active
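Purified human 12hLO (150 nM final) in 25 mM Hepes, 0.01% Triton X-100, pH 7.0 was preincubated 15 min at room temperature with compound. Then 40 uM arachidonic acid was added, 30 min. Hydroperoxide was read by Fe-XO absorbance ratio 573/405 nm.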
* hit, by the source's call; [ ] = dose if it differs, or a comment. In the library only some 15% were active in any assay of this set; here they are far more common. The call rests on the fitted dose curve; in most records, active means well fitted curve in the direction sought with a large enough effect; inconclusive means small, poorly fitted or top-dose-only effect, or another doubt; inactive means no such curve, though single readings can be large; an effect the other way counts as inactive or inconclusive. On the % scale 0 is the no-effect control and ±100 the full control effect; potency means the concentration at half of the fitted maximal effect.

Cc1csc(NC(=O)CCc2ncc(-c3ccccc3Cl)o2)n1 was read as ALOX12 inh 1%.
COc1ccc(Br)cc1/C=c1\sc2nc(-c3ccco3)nn2c1=O was read as DT40 TDP1 no CPT inconclusive, RORgamma inh -5%, ELG1 DNA repair 20%, VP16 counter 0%, DT40 TDP1 CPT inconclusive and ALOX12 inh 22µM*.
CCCn1c(C)cc(C(=O)COc2ccc(C)nc2[N+](=O)[O-])c1C was read as DT40 TDP1 no CPT inconclusive, RORgamma inh inconclusive, ELG1 DNA repair inconclusive, VP16 counter 1%, DT40 TDP1 CPT inconclusive and ALOX12 inh 1%.
Screening Cc1cc(=O)[nH]c(CCNc2nc(-c3ccncc3)nc3c2c(C)nn3C)n1 returned ALOX12 inh 50%.
`O=C(N/N=C/c1cc([N+](=O)[O-])ccc1O)C1CCCCC1` gave DT40 TDP1 no CPT 4.6µM*, RORgamma inh 0.5µM*, ELG1 DNA repair -24%, VP16 counter 2.5µM*, DT40 TDP1 CPT 5.2µM* and ALOX12 inh -3%.
For CC(C)CN(C)C(=O)CCc1nnc(Cc2ccc(-c3ccccc3)cc2)o1 the results were DT40 TDP1 no CPT 12µM*, RORgamma inh 18%, ELG1 DNA repair -20%, VP16 counter -10%, DT40 TDP1 CPT inconclusive and ALOX12 inh -1%.
`COCCOC(=O)C1=C(C)N=C2SC=C(CC(=O)NCCc3ccccc3)N2C1c1ccccc1` (configuration not stated) gave ALOX12 inh -2%.
For CC(C)(C)OC(=O)C[C@@H]1C/C=C\C[C@H](CC(=O)N[C@H](CO)Cc2ccccc2)C(=O)N[C@@H](Cc2c[nH]c3ccccc23)COC1=O the results were DT40 TDP1 no CPT inconclusive, ELG1 DNA repair -28%, DT40 TDP1 CPT 26µM* and ALOX12 inh -8%.
Screening COc1cccc(-c2nc(CS(=O)(=O)CC(=O)N3CCN(c4ccccc4)CC3)c(C)o2)c1 returned DT40 TDP1 no CPT 23µM*, DT40 TDP1 CPT inconclusive and ALOX12 inh -20%.
For COc1ccc(F)c(CN2CCCC(O)(CN3CCC(C(N)=O)CC3)C2=O)c1 (configuration not stated) the results were ALOX12 inh -21%.
For Cc1cccc(OCC(=O)Nc2ccc(N3CCN(C(=O)c4ccco4)CC3)cc2)c1C the results were DT40 TDP1 no CPT inconclusive, RORgamma inh -17%, ELG1 DNA repair -15%, VP16 counter -7%, DT40 TDP1 CPT inconclusive and ALOX12 inh 0%.
`COc1ccc(N2CCN(Cc3nc(-c4ccc(C)cc4)no3)CC2)cc1` gave DT40 TDP1 no CPT 23µM*, DT40 TDP1 CPT inconclusive and ALOX12 inh -29%.
Screening COc1ccc(CCNC(=O)Cn2ccc3cc(S(=O)(=O)N4CCCCC4)ccc32)cc1OC returned DT40 TDP1 no CPT inconclusive, DT40 TDP1 CPT inconclusive and ALOX12 inh -25%.
Screening COc1cc(C(=O)/C=C/c2ccc(SC)cc2)ccc1O returned ALOX12 inh 40µM*.
O=C(Nc1nccs1)c1ccc(Br)s1 was read as DT40 TDP1 no CPT 29%, RORgamma inh 11µM*, ELG1 DNA repair inconclusive, VP16 counter inconclusive, DT40 TDP1 CPT -18% and ALOX12 inh 4%.
CN1CCN(S(=O)(=O)c2ccc(NC(=O)Cn3cnc4ccccc4c3=O)cc2)CC1 was read as ALOX12 inh 2%.
For COc1ccc(S(=O)(=O)N(C)C[C@H]2Oc3c(NC(=O)C4CC4)cccc3C(=O)N([C@H](C)CO)C[C@@H]2C)cc1 the results were DT40 TDP1 no CPT -15%, ELG1 DNA repair 13%, DT40 TDP1 CPT 16µM* and ALOX12 inh -19%.
COc1cc2[nH]c(=S)nc(NCc3ccc(C)cc3)c2cc1OC was read as DT40 TDP1 no CPT 23µM*, RORgamma inh 6.3µM*, ELG1 DNA repair -20%, VP16 counter 18µM*, DT40 TDP1 CPT inconclusive and ALOX12 inh 5%.
For Cc1cc(S(=O)(=O)Nc2cc3c(cc2NCc2ccccc2)n(C)c(=O)n3C)ccc1F the results were DT40 TDP1 no CPT 12µM*, DT40 TDP1 CPT 7.3µM* and ALOX12 inh -76%.
For c1cc(-c2ccnc3nc(CCC4CCCC4)nn23)ccn1 the results were ALOX12 inh 35%.
For COc1cc(C(O)c2nc(-c3cc4ccccc4o3)cs2)ccc1F (configuration not stated) the results were DT40 TDP1 no CPT 23µM*, DT40 TDP1 CPT 21µM* and ALOX12 inh inconclusive.
`Oc1cccc(NC(=S)Nc2ccc(SC(F)F)cc2)c1` gave DT40 TDP1 no CPT inconclusive, RORgamma inh -10%, ELG1 DNA repair 16%, VP16 counter 4%, DT40 TDP1 CPT 4% and ALOX12 inh inconclusive.
Screening COc1cccc(/C=C/c2nc3ccccc3c(=O)n2-c2ccc(C)c(C)c2)c1OC returned DT40 TDP1 no CPT 8.2µM*, DT40 TDP1 CPT 10µM* and ALOX12 inh 6%.
`O=C(N/N=C/c1cccnc1)c1cccc(Br)c1` gave DT40 TDP1 no CPT 0%, RORgamma inh -13%, ELG1 DNA repair inconclusive, VP16 counter -2%, DT40 TDP1 CPT -12% and ALOX12 inh 0%.
CCOc1cc(C(=S)N2CCOCC2)ccc1OS(=O)(=O)c1ccc(C)cc1 was read as DT40 TDP1 no CPT inconclusive, RORgamma inh 8%, ELG1 DNA repair inconclusive, VP16 counter 17%, DT40 TDP1 CPT -11% and ALOX12 inh -6%.
O=C(O)c1cc(S(=O)(=O)N2CCN(C(c3ccccc3)c3ccccc3)CC2)ccc1Cl was read as DT40 TDP1 no CPT 28%, RORgamma inh -27%, ELG1 DNA repair -4%, VP16 counter 3%, DT40 TDP1 CPT 14% and ALOX12 inh 40µM*.
Screening CCn1cc(S(=O)(=O)N2CCC3(CCCN(CC4CC4)C3=O)C2)cn1 (configuration not stated) returned ALOX12 inh 33%.
Cc1ccc(NC(=O)C(=O)NCC(c2cccnc2)N2CCN(c3ccccc3F)CC2)cc1F (configuration not stated) was read as ALOX12 inh -1%.
`O=C(CSc1nc2ccccc2n1Cc1ccccc1Cl)NCc1ccccc1` gave DT40 TDP1 no CPT 23µM*, DT40 TDP1 CPT 15µM* and ALOX12 inh inconclusive.

Compound activity: PubChem, National Center for Advancing Translational Sciences (NCATS)
